Rows were chosen to be rich in hits. Some 2.6% of all compounds tested hit in one or more screens of this group.
PAD4 inh – blocks human protein arginine deiminase 4 | 330,000 tested, 0.41% active | recombinant PAD4, RCA probe fluorescence polarization | inhibition, % at 6.36 µM | Q9UM07;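 active means percent inhibition above a cutoff equal to the mean of all tested compounds plus 3 SD, cut at about 15% in these data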;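 further: 0% = PAD4 with RCA probe and DMSO and 100% = probe without PAD4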
TCR-CD3 inh – human TCR-CD3 binding inhibition | TAMRA-labeled TCR probe fluorescence, biochemical | inhibition, % at 9.4 µM | 360,000 tested, 0.37% active | AID 651800; in the data active means inhibition above about 19%;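 further: recombinant mutant TCR 2C K166C tagged with TAMRA read by polarization; 0% = receptor in buffer alone and 100% = receptor with positive control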
SIAE primary – blocks human sialic acid acetylesterase | Q9HAT2 | SIAE FP-Rh probe binding, fluorescence polarization | inhibition, % at 9.66 µM | 370,000 tested, 0.69% active | AID 1053197;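 active means inhibition above a cutoff: mean of compounds within the control limits plus 3 SD of those, cut at about 17% in these data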;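 further: 0% = plate median of compound wells and 100% = probe without SIAE protein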
Fam108B counter – Fam108B inhibition, counter-screen for RBBP9 inhibitors. recombinant Fam108B, FP-Rh probe fluorescence polarization. inhibition, % at 9.51 µM. 300,000 tested, 0.33% active;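 active means inhibition above the screen mean inhibition plus 3 SD, computed separately per campaign, cut at about 18% in these data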;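 further: inhibitors lower polarization as less probe binds the enzyme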
PRMT1 inh – PRMT1 (human) inhibition, primary screen. Q99873. recombinant PRMT1, activity-based probe fluorescence polarization. inhibition, % at 2.79 µM. 370,000 tested, 1.3% active. AID 652257;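 active means inhibition above about 21% made by adding two undisclosed values, limit read from the data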
Target sequence (Q99873 whole entry, looked up): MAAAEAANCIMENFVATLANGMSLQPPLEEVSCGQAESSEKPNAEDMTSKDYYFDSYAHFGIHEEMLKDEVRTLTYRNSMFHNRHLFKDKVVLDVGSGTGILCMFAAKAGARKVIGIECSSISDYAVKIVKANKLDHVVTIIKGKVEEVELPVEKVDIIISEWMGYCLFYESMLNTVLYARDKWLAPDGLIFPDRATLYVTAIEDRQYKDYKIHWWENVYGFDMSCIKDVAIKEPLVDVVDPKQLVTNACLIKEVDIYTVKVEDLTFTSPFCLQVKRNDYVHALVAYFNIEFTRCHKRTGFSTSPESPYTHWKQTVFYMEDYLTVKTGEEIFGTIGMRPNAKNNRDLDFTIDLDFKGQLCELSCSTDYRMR
PME-1 primary – blocks human protein phosphatase methylesterase 1. recombinant PME-1, FP-Rh probe fluorescence polarization. 320,000 tested, 0.53% active. Q9Y570. inhibition, % at 5.9 µM;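 active means inhibition above the campaign mean of all compounds plus 3 SD, cut at about 26% in these data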;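 further: competitive labeling of PME-1 active site by serine hydrolase directed probe; 0% = PME-1 with DMSO and 100% = wells lacking PME-1 enzyme; inhibitors block probe labeling so polarization falls and inhibition rises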
PRMT1 inh conf – confirmation of human PRMT1 inhibitors; shares compounds with PRMT1 inh; recombinant His-PRMT1, activity-based probe fluorescence polarization; inhibition, % at 2.79 µM; 3,300 tested, 42% active;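 active means mean inhibition across replicates above the hit cutoff derived for the earlier primary screen, cut at about 22% in these data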
An asterisk follows results filed as active.

`CC(=O)N1CCN(c2nc(N)c(C#N)c(CC#N)c2C#N)CC1` gave PAD4 inh -7, TCR-CD3 inh -3, SIAE primary 0, Fam108B counter -3, PRMT1 inh 29*, PME-1 primary 0 and PRMT1 inh conf -7.
`COc1ccc(CCNC2CC(=O)N(CCc3ccccc3)C2=O)cc1` (centres undefined) gave PAD4 inh 1, TCR-CD3 inh 0, SIAE primary 1, Fam108B counter 5, PRMT1 inh 45*, PME-1 primary 1 and PRMT1 inh conf -1.
`CSCSC1=C(C#N)C(c2ccccc2Cl)C(C(C)=O)=C(C)N1` (centres undefined) gave PAD4 inh -5, TCR-CD3 inh -11, SIAE primary 5, Fam108B counter -5, PRMT1 inh 27*, PME-1 primary 9 and PRMT1 inh conf 4.
Screening Cc1cc(=O)[nH]c(SCc2nnnn2-c2ccc(Cl)cc2)n1 returned PAD4 inh 1, TCR-CD3 inh -3, SIAE primary 7, Fam108B counter -1, PRMT1 inh 37*, PME-1 primary 1 and PRMT1 inh conf 55*.
C=CCN1C(=O)[C@H](CC(=O)N2CCC(c3ccccc3)CC2)[C@@]2(C(=O)OCC)CCCC=C12 was read as SIAE primary -2 and PRMT1 inh -5.
`O=C(O)c1ccccc1C(=O)NCc1ccccc1` gave PAD4 inh -2, TCR-CD3 inh 2, SIAE primary 2, Fam108B counter -11, PRMT1 inh -3 and PME-1 primary -8.
Screening CC1CCN(Cc2c(O)ccc3c2O/C(=C\c2ccco2)C3=O)CC1 returned PAD4 inh 0, Fam108B counter 5 and PME-1 primary -10.
CC1(C)CC(=O)C(C=Nc2cccnc2/N=C/C2=C(O)CC(C)(C)CC2=O)=C(O)C1 was read as PAD4 inh -2, TCR-CD3 inh 1, SIAE primary 3, Fam108B counter 0, PRMT1 inh 25*, PME-1 primary -6 and PRMT1 inh conf -2.
`COC(=O)c1ccccc1NC(=O)N1CSC[C@H]1C(=O)OC` gave PAD4 inh -1, TCR-CD3 inh 12, SIAE primary -3, Fam108B counter -1, PRMT1 inh 30*, PME-1 primary -4 and PRMT1 inh conf 48*.
Screening CC(=O)c1cc(-c2ccc(-c3cc(C(=O)O)c4ccccc4n3)cc2)c(=O)n2c1CCC2 returned SIAE primary -3 and PRMT1 inh 8.
Screening O=C(Nc1ccc(F)cc1)OCc1cn(Cc2cc(F)cc(F)c2)nn1 returned SIAE primary 7 and PRMT1 inh -7.
`COc1ccc2c(c1)S/C(=C\C(=O)c1ccncc1)N2C` gave PAD4 inh -4, TCR-CD3 inh -1, SIAE primary 4, Fam108B counter -1, PRMT1 inh 45*, PME-1 primary -4 and PRMT1 inh conf 11.
For Cc1ccc(NC(=O)OC2CC3CC2[C@H]2CCCCN2C3)cc1C (some centres undefined) the results were SIAE primary 3 and PRMT1 inh -5.
Screening C=CCN1[C@H](C)COc2cccc(N3CCSCC3)c2S1(=O)=O returned SIAE primary -4 and PRMT1 inh -4.
Screening O=C(/C=C/c1ccc([N+](=O)[O-])cc1)N(c1ccccn1)C1CCCCC1 returned PAD4 inh -7, TCR-CD3 inh -11, SIAE primary 5, Fam108B counter 3, PRMT1 inh 28*, PME-1 primary 6 and PRMT1 inh conf 20.
Cc1ccc(-c2cc(-c3nnc(SCc4cccc5ccccc45)n3N)[nH]n2)cc1 was read as SIAE primary -6 and PRMT1 inh 6.
COC(=O)c1nc(NNC(=O)c2ccccc2)sc1-c1ccccc1 was read as PAD4 inh -1, TCR-CD3 inh -6, SIAE primary 4, Fam108B counter -5, PRMT1 inh 43*, PME-1 primary 0 and PRMT1 inh conf 5.
For C/C(=N\Nc1cccc([N+](=O)[O-])c1)c1cc(F)ccc1O the results were PAD4 inh -3, TCR-CD3 inh 1, SIAE primary 0, Fam108B counter 4, PRMT1 inh -2 and PME-1 primary 17.
